Experimental data reported in the supplement of paper PMC10849652.
Of roughly 7,900 targets only a part is listed; those with a hit were picked by preference. About 0.6% of all pairs of compound and target were hits. Values without a mark were called inactive.

How the values were obtained:
Assay in all cases: log2 fold change, soluble protein after heating vs DMSO (PISA); higher = thermal stabilisation; K562 cells, 10 uM, 30 min; active = over 0.2 and 3.5 SD of the protein, either way, in both replicates (recomputed)
[1] = compound: Cc1ccc(NC(=O)c2ccc(CN3CC[C@H](N(C)C)C3)c(C(F)(F)F)c2)cc1Nc1nccc(-c2cncnc2)n1 [bafetinib]
In short: (§1)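 K562 cells at 2×10^6 cells/mL were exposed to 10 μM compound for 30 min, then aliquots were heated for 3 min across 48°C-58°C, pooled, and extracted in PBS containing 0.5% NP-40 at 4°C. The supernatant after 21,000xg for 90 min was taken as soluble protein and measured by TMTpro 16plex LC-MS/MS with channel sums equalised. Thermal stability is reported relative to control samples, with values from duplicates. Fold changes are given on a log2 scale.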

[2] = compound: Cc1cccc(CC(=O)N2CCc3c2ccc(-c2cn(C)c4ncnc(N)c24)c3F)n1
In short: as §1

[3] = compound: Cc1cn(-c2cc(NC(=O)c3ccc(C)c(Nc4nccc(-c5cccnc5)n4)c3)cc(C(F)(F)F)c2)cn1 [nilotinib]
In short: as §1

[4] = compound: Cc1nc(Nc2n[nH]c3c2CN(C(=O)N[C@H](CN(C)C)c2ccccc2)C3(C)C)c2sccc2n1
In short: as §1

[5] = compound: Cc1nc(Nc2ncc(C(=O)Nc3c(C)cccc3Cl)s2)cc(N2CCN(CCO)CC2)n1 [dasatinib]
In short: as §1

[6] = compound: Cc1ncc(-c2ccnc(Nc3ccc(S(C)(=O)=O)cc3)n2)n1C(C)C
In short: as §1

[7] = compound: Cn1cc(-c2ccc3c(c2)CCN3C(=O)Cc2cccc(C(F)(F)F)c2)c2c(N)ncnc21
In short: as §1

[8] = compound: Cn1cc(-c2ccc3nnc(C(F)(F)c4ccc5ncccc5c4)n3n2)cn1
In short: as §1

[9] = compound: Cn1cncc1[C@@](N)(c1ccc(Cl)cc1)c1ccc2c(c1)c(-c1cccc(Cl)c1)cc(=O)n2C [tipifarnib]
In short: as §1

[10] = compound: FC(F)(F)c1ccc(/C=C/c2nc(COc3ccc(CCCCn4ccnn4)cc3)co2)cc1 [mubritinib]
In short: as §1

[11] = compound: NC(=O)Nc1cc(-c2cccc(F)c2)sc1C(=O)N[C@H]1CCCNC1
In short: as §1

[12] = compound: NC(=O)c1cnc(N[C@@H]2CCCC[C@@H]2N)nc1Nc1cccc(-n2nccn2)c1
In short: as §1

[13] = compound: NC1(c2ccc(-c3nc4ccn5c(=O)[nH]nc5c4cc3-c3ccccc3)cc2)CCC1
In short: as §1

[14] = compound: NCC(=O)Nc1ccc(-n2nc(C(F)(F)F)cc2-c2ccc3c(ccc4ccccc43)c2)cc1
In short: as §1

[15] = compound: Nc1ccccc1NC(=O)c1ccc(CNC(=O)OCc2cccnc2)cc1 [entinostat]
In short: as §1

[16] = compound: O=C(CCCCCCC(=O)Nc1ccccc1)NO [vorinostat]
In short: as §1

[17] = compound: O=C(CCCCCCNC(=O)c1cnc(N(c2ccccc2)c2ccccc2Cl)nc1)NO [citarinostat]
In short: as §1

[18] = compound: O=C(O)c1ccc2c(c1)nc(Nc1cccc(Cl)c1)c1ccncc12 [silmitasertib]
In short: as §1

[19] = compound: O=C1NC(=O)C(c2cnc3ccccn23)=C1c1cn2c3c(cc(F)cc13)CN(C(=O)N1CCCCC1)CC2
In short: as §1

[20] = compound: c1cc(OCCN2CCCCC2)cc(-c2n[nH]c3ccc(-c4nnc[nH]4)cc23)c1
In short: as §1

Chain of UniProt P43897 (P43897 whole entry, looked up): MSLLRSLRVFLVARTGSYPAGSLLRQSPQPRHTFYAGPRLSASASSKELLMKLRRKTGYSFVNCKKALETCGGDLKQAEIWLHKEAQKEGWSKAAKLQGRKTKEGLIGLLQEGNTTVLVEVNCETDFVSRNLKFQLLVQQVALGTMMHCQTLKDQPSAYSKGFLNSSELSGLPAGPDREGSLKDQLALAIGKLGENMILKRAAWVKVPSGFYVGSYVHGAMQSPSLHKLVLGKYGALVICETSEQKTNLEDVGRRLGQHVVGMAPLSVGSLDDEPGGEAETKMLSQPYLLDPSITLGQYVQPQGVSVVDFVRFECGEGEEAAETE
Chain of UniProt P49754 (P49754 whole entry, looked up): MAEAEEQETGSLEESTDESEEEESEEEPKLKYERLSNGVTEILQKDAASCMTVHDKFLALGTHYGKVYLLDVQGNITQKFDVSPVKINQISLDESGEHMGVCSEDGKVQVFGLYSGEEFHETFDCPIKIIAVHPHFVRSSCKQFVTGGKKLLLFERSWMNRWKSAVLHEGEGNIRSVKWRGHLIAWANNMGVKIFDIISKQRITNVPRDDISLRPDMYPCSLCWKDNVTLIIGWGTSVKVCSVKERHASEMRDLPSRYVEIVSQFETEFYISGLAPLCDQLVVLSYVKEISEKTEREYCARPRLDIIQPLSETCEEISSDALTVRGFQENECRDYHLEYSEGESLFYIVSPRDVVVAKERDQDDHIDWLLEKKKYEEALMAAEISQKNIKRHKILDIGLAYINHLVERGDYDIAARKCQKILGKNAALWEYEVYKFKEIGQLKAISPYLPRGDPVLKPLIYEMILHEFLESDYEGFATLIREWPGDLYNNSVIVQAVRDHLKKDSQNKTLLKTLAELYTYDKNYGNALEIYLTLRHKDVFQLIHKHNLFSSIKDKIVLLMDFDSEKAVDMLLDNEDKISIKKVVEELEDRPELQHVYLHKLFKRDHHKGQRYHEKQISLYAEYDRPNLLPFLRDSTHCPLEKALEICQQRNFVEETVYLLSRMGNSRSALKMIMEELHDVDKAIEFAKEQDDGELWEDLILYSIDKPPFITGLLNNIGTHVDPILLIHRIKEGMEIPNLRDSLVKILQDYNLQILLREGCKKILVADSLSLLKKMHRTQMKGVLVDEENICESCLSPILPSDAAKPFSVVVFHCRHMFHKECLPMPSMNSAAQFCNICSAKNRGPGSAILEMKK
Chain of UniProt Q96JC1 (Q96JC1 whole entry, looked up): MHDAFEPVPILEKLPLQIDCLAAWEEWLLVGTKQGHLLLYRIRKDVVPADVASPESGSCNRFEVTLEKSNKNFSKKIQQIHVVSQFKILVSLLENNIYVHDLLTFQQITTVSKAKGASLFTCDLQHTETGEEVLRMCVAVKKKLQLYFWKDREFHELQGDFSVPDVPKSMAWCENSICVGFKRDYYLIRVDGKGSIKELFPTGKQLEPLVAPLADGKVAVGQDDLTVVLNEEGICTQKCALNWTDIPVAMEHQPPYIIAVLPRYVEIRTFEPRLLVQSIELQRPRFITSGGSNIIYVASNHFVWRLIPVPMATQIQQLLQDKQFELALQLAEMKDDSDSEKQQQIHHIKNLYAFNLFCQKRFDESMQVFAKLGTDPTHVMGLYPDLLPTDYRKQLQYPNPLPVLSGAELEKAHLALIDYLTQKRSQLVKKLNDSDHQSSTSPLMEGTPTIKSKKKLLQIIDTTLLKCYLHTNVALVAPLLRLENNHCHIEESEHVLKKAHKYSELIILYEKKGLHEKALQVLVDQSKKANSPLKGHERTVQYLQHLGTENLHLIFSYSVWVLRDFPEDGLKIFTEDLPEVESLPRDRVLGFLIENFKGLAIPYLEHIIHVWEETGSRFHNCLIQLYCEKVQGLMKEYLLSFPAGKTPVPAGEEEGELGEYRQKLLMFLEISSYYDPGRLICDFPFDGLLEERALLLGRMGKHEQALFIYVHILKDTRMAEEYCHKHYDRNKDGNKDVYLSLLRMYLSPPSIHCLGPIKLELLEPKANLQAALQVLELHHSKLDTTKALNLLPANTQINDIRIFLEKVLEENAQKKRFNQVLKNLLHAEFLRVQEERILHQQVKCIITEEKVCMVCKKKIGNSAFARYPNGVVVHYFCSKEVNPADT
Chain of UniProt Q8IWV8 (Q8IWV8 whole entry, looked up): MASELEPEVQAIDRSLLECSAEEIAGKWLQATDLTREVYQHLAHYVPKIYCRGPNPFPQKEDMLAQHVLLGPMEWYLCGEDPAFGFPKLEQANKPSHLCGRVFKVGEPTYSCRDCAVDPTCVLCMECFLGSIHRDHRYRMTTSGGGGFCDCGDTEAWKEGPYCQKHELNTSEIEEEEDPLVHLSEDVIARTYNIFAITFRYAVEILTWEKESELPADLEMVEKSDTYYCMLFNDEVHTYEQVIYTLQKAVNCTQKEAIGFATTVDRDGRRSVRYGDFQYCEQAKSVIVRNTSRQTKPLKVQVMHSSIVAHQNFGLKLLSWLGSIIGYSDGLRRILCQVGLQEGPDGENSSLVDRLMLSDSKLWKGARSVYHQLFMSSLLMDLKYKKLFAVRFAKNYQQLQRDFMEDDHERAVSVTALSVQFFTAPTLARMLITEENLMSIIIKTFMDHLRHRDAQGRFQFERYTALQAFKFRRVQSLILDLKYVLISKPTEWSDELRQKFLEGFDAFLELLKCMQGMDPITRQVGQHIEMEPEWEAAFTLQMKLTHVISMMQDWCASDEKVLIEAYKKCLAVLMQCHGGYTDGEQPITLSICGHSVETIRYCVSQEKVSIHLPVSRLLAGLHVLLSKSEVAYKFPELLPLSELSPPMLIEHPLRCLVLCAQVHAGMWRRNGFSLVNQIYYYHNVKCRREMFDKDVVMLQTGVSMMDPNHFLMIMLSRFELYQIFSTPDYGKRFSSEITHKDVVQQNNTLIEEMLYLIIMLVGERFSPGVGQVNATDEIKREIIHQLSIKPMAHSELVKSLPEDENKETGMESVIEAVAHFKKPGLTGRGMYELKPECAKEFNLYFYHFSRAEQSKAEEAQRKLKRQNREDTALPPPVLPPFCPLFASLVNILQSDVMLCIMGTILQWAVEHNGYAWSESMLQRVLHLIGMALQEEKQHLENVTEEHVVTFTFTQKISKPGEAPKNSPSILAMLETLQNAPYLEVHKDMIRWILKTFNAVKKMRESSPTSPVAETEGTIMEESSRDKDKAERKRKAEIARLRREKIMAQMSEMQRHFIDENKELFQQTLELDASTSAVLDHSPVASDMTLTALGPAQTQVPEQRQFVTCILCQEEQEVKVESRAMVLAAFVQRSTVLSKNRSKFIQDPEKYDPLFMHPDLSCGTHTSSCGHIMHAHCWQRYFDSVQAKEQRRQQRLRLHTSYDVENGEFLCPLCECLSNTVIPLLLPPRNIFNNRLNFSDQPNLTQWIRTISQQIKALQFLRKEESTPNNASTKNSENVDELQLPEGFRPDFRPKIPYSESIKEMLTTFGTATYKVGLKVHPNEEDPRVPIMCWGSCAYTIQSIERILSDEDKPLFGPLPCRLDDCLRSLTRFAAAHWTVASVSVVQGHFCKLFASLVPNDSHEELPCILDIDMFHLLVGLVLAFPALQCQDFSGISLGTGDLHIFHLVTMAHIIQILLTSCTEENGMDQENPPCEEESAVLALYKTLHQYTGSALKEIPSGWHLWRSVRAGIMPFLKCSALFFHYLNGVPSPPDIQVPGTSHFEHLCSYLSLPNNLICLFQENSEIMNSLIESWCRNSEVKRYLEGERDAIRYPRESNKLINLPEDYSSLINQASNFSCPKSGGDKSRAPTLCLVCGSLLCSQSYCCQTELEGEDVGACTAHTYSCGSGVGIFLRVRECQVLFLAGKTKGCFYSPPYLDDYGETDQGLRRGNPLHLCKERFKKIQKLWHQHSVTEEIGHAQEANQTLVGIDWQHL
Chain of UniProt Q8NDZ6 (Q8NDZ6 whole entry, looked up): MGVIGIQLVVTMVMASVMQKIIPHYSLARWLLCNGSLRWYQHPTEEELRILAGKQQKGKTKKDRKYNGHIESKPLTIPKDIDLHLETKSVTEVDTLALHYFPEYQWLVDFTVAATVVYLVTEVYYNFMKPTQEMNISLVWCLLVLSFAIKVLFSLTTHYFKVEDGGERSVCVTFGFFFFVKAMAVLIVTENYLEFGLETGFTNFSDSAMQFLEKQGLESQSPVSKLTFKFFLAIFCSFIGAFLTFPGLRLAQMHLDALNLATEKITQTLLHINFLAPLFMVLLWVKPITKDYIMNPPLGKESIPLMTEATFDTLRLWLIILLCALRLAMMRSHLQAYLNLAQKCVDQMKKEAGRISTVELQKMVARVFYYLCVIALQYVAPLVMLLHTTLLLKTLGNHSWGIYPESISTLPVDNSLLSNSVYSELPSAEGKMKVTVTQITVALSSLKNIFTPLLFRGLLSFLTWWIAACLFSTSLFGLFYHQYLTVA
Chain of UniProt O43396 (O43396 whole entry, looked up): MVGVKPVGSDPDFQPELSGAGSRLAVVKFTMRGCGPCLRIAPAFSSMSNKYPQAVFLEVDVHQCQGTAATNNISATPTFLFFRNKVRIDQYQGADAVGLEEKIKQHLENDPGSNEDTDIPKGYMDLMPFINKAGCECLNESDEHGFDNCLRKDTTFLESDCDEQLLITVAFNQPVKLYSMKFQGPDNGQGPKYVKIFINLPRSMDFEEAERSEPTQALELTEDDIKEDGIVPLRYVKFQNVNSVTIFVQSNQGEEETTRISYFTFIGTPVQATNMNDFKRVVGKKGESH

Row | Target | log2 fold change [1] | log2 fold change [2] | log2 fold change [3] | log2 fold change [4] | log2 fold change [5] | log2 fold change [6] | log2 fold change [7] | log2 fold change [8] | log2 fold change [9] | log2 fold change [10] | log2 fold change [11] | log2 fold change [12] | log2 fold change [13] | log2 fold change [14] | log2 fold change [15] | log2 fold change [16] | log2 fold change [17] | log2 fold change [18] | log2 fold change [19] | log2 fold change [20]
1 | TMEM161B (UniProt Q8NDZ6) | -0.01 | 0.073 | -0.148 | -0.018 | -0.273 (active) | -0.046 | -0.08 | 0.103 | -0.043 | 0.036 | -0.056 | 0.029 | -0.017 | -0.073 | 0.041 | 0.097 | 0.036 | -0.011 | 0.003 | -0.03
2 | VPS41 (UniProt P49754) | -0.134 | 0.034 | -0.012 | -0.039 | -0.094 | -0.03 | 0 | 0.013 | -0.084 | 0.08 | -0.006 | -0.163 | -0.267 (active) | -0.163 | 0.083 | 0.072 | 0.082 | -0.006 | -0.046 | -0.056
3 | UBR2 (UniProt Q8IWV8) | 0.021 | 0.072 | 0.02 | 0.01 | -0.107 | -0.069 | -0.023 | 0.058 | -0.095 | 0.011 | -0.007 | 0.038 | 0.039 | 0.007 | 0.049 | 0.137 | 0.05 | 0.061 | 0.044 | -0.14
4 | TSFM (UniProt P43897) | 0.091 | -0.087 | 0.062 | -0.217 | -0.143 | 0.039 | 0.033 | 0.033 | 0.013 | -0.36 (active) | -0.068 | 0.03 | -0.05 | -0.076 | 0.162 | 0.016 | 0.181 | 0.11 | -0.043 | 0
5 | UHRF1BP1 (UniProt Q6BDS2) | 0.042 | 0.015 | 0.138 | 0.003 | 0.044 | -0.023 | 0.045 | 0.021 | -0.005 | 0.028 | -0.019 | 0.074 | 0.019 | 0.029 | -0.058 | 0.004 | -0.012 | -0.043 | -0.032 | 0.007
6 | TOE1 (UniProt Q96GM8) | 0.301 | 0.033 | 0.152 | 0.178 | 0.097 | 0.017 | -0.113 | -0.072 | -0.036 | 0.111 | 0.09 | -0.011 | 0.104 | -0.01 | -0.038 | -0.047 | 0.011 | 0.026 | 0.122 | -0.18
7 | WDR62 isoform 4 (UniProt O43379) | -0.193 | 0.016 | -0.149 | -0.041 | -0.107 | -0.083 | 0.009 | 0.032 | 0.002 | 0.024 | -0.07 | -0.099 | -0.052 | -0.038 | 0 | 0.05 | 0.054 | 0.073 | 0.01 | -0.07
8 | TOP2A isoform 4 (UniProt P11388) | 0.308 | 0.092 | -0.119 | 0.033 | 0.102 | -0.11 | -0.29 | -0.324 | 0.104 | -0.292 | 0.159 | 0.058 | 0.307 | 0.19 | -0.042 | 0.034 | -0.112 | 0.255 | 0.296 | -0.205
9 | VPS39 (UniProt Q96JC1) | -0.032 | 0.069 | -0.019 | -0.068 | -0.15 | -0.017 | 0.033 | 0.003 | -0.058 | 0.027 | 0.026 | -0.119 | -0.195 | -0.039 | 0.05 | 0.101 | 0.01 | -0.004 | 0.055 | -0.042
10 | UHRF1BP1L (UniProt A0JNW5) | 0.055 | -0.002 | 0.105 | 0.005 | -0.003 | -0.029 | 0.036 | 0.038 | -0.065 | 0.007 | -0.004 | -0.017 | -0.028 | 0.055 | -0.024 | -0.035 | -0.032 | 0.015 | -0.052 | -0.013
11 | TXNL1 (UniProt O43396) | 0.04 | 0.005 | -0.035 | -0.006 | -0.074 | 0.008 | -0.004 | -0.035 | -0.06 | 0.057 | -0.048 | -0.013 | -0.084 | -0.015 | 0.028 | 0.018 | 0.087 | 0.074 | -0.004 | -0.03
